# Assay outcomes (PubChem)
# HP1b chromo inh: blocks HP1-beta chromodomain binding to methylated histone tails | P83916 | AlphaScreen HP1-beta / biotin-H3K9me3 peptide binding | Potency, µM (doses to about 114 µM), without a hit: top-dose activity change, negative = inhibition, actives largely listed as inhibitors | hit rate 0.56% among 390,000; note: potency is the fitted concentration of half-maximal effect; nearly all actives have a fitted effect of over 70% in size
# Target sequence (P83916 whole entry, looked up): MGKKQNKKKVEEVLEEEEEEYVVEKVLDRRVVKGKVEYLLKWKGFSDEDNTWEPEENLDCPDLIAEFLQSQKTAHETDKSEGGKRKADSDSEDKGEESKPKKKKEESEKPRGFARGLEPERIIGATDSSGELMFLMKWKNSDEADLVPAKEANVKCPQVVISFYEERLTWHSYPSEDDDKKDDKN
#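 HP1-beta protein (50 nM final) preincubated 30 min at room temperature with biotinylated H3(1-18)K9me3 peptide (50 nM) in PBS pH 7.4, 0.01% Tween-20, then compound added for 30 min. AlphaScreen streptavidin donor/nickel chelate acceptor beads (10 ug/mL final), 30 min dark, luminescence read.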
# KAT2A inh: inhibitors of human GCN5L2 histone acetyltransferase. Q92830. GCN5L2 HAT assay, ThioGlo1 CoA-SH fluorescence. Potency, µM (titrated, usually from 58.9 µM), inactives show top-dose activity change, negative = inhibition, usual class: inhibitors. hit rate 0.21% among 390,000. AID 504327; note: potency is the fitted concentration of half-maximal effect; % is set by controls: 0 for no effect and ±100 for the full control effect
#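 Fluorescence readout, Ex340nm/Em540nm: ThioGlo1 (50uM final) reacts with free CoA thiol released as 20nM GCN5L2 acetylates H3(1-25) peptide (75uM) using acetyl-CoA (70uM). Compound and enzyme sat 15 min beforehand; 20 min room-temperature reaction.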
# JMJD2A Tudor inh: JMJD2A Tudor domain (human) inhibition | O75164 | AlphaScreen JMJD2A-Tudor / H3K4me3 peptide binding | Potency, µM (series often up to 114 µM), for inactives: at the highest dose activity change, negative = inhibition, usual class: inhibitors | hit rate 4.4% among 390,000; note: potency is the fitted concentration of half-maximal effect; % is set by controls: 0 for no effect and ±100 for the full control effect; nearly all actives have a fitted effect of over 50% in size
# PLK1 PBD inh: PLK1 (human) polo-box domain binding inhibition | Plk1 PBD binding of FITC phosphopeptide, fluorescence polarization | Potency, µM, for inactives: max response, negative = inhibition, usual class: inhibitors | hit rate 2.8% among 360,000; note: potency is the fitted concentration of half-maximal effect; series mostly up to about 57 µM; % is set by controls: 0 for no effect and ±100 for the full control effect; nearly all actives have a fitted effect of over 65% in size
# PI5P4Ka inh: inhibitors of human PI5P4K alpha; max response, %; P48426; PI5P4Kalpha enzyme, ADP-Glo luminescence, 60 min; active compounds read low; hit rate 1.2% among 330,000; active = max response of -50% or lower; inconclusive = between -30% and -50%; inactive = -30% or higher; note: value at the top dose of about 77 µM; % is set by controls: 0 for no effect and ±100 for the full control effect
# Target sequence (P48426 whole entry, looked up): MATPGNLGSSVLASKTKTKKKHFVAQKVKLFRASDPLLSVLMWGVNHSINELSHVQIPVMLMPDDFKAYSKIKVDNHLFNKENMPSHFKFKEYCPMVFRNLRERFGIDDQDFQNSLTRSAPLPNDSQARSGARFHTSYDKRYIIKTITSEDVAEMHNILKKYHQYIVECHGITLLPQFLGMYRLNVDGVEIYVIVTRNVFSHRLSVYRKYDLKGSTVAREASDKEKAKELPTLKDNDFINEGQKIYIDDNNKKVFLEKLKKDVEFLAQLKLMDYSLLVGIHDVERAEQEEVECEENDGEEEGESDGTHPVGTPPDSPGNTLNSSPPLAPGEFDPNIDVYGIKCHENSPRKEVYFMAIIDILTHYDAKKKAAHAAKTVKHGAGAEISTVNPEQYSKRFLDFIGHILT
#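 qHTS, 1536-well: enzyme/substrate mix, compound by pin tool, 5 microM ATP final; RT 60 min; ADP-Glo reagents 1 (45 min) then 2 (30 min); luminescence.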
# BAZ2B block: inhibitors of human BAZ2B bromodomain. Q9UIF8. AlphaScreen BAZ2B-H3K14Ac peptide displacement. Potency, µM (top dose mostly 114 µM), for the others: top-dose activity change, negative = inhibition, actives largely listed as inhibitors. hit rate 4.4% among 360,000. AID 504333; note: potency is the fitted concentration of half-maximal effect; % is set by controls: 0 for no effect and ±100 for the full control effect; nearly all actives have a fitted effect of over 60% in size
#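 Complex of BAZ2B and biotin-H3K14Ac (50 nM apiece) forms over 30 min at RT, then faces library compounds up to 110 uM for another 30 min; AlphaScreen beads added, 20 min dark incubation, luminescence read.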
# The depositor's hits bear a star; ? = inconclusive; . = no result shown; [ ] = dose if it differs, or a comment. Hits are enriched below; roughly 7% of the tested compounds scored in any of these assays. Unless noted, calls come from the whole dose curve; as a rule, active = well fitted curve in the direction sought with a large enough effect; inconclusive = small, poorly fitted or top-dose-only effect, or another doubt; inactive = no such curve, though single readings can be large; an effect the other way counts as inactive or inconclusive.
SMILES,HP1b chromo inh,KAT2A inh,JMJD2A Tudor inh,PLK1 PBD inh,PI5P4Ka inh,BAZ2B block
COc1ccc(-c2[nH]ncc2CN2CCC(N3CCSCC3)CC2)c(F)c1,-8%,-4%,?,15µM*,-5,-7%
CCc1ccccc1NC(=O)CCS(=O)(=O)c1ccc(Br)cc1,?,21%,?,-8%,-2,79µM*
Brc1cccc(CNCCCN2CCOCC2)c1,37%,-6%,?,27µM*,-21,-21%
COCCCNCCC(CCC(C)C)c1ccc2c(c1)OCO2 (stereo not drawn),?,-7%,20µM*,1%,4,?
CC(=O)N1CCN(C(=O)CSc2ncnc3sc(C)c(C)c23)CC1,16%,-1%,-17%,30µM*,13,.
COC(=O)c1ccc(N2C(=O)CC(Sc3n[nH]c(C)n3)C2=O)cc1 (stereo not drawn),0%,-16%,-3%[11.4 µM],3.4µM*,-30,0%
C=CCn1c(CCn2c3ccccc3c3ccccc32)n[nH]c1=S,15%,0%,-29%,-10%,-11,10%
CC1=C(C(=O)Nc2cccc(Cl)c2)C2(CCCCCC2)OC1=O,19%,-7%,-34%,.,.,-17%
O=C(CSc1ccccc1C(=O)O)c1ccc([N+](=O)[O-])cc1,?,-11%,20µM*,12µM*,?,?
CC1CN(C2CCN(C(=O)c3ccccc3)CC2)CC(C)O1 (stereo not drawn),?,-6%,1.3µM*,-6%,-1,56µM*
Cc1ccc(S(=O)(=O)N2CCN(C(=O)CN(Cc3ccco3)Cc3cccs3)CC2)cc1,15%[57 µM],.,4%,-10%,3,.
C#CCOCCOCCOCCNc1nc(N2CCN(C(=O)CCCCCCCCCCNC(=O)[C@@H](CCC(=O)O)n3cc(CCCCCN)nn3)CC2)nc(N2CCN(C(=O)CCCCCCCCCCNC(=O)[C@H](CCCCN)n3cc(C[C@@H](C)CC)nn3)CC2)n1,-3%,-1%,56µM*,-2%,-53*,?
CN1CCN(/C=C2\SC(=S)NC2=O)CC1,42%,-2%,-6%,-4%,-12,-10%
Cn1c(N)c(C(=O)COC(=O)[C@@H]2CCCN2S(=O)(=O)c2ccc(Cl)cc2)c(=O)n(C)c1=O,41%,-5%,5%,-19%,2,1%
CCOC(=O)C1=C(C)N(CCCCCC(=O)O)C(=O)NC1c1ccccc1Cl (stereo not drawn),34%,-3%,-18%,2%,0,?
C=CCc1cccc(/C=N/NC(=O)c2ccc3nc[nH]c3c2)c1O,41%,-11%,-32%,-5%,-1,-13%
CCCCCCCC(=O)C(C)C(=O)N(C)[C@H](Cc1ccc(OC)cc1)C(=O)N(C)[C@H](C(N)=O)C(C)C (stereo partly drawn),18%,-1%,-16%,-6%,11,.
CC1Cc2ccccc2N1C(=O)c1ccc(N2CCCC2)c([N+](=O)[O-])c1 (stereo not drawn),-15%,-8%,45µM*,-19%,-1,25µM*
NC(=O)c1ccc(N=Cc2c(O)ccc3ccccc23)cc1,5%,.,?,-18%,6,.
S=c1[nH]nc2n1CCCN2,-11%,2%,?,30µM*,-2,-2%
CC(C(=O)Nc1ccc(C(F)(F)F)cc1)N(C)CC(=O)N1CCN(Cc2ccccc2)CC1 (stereo not drawn),20µM*,0%,0.89µM*,-3%,9,.
Cc1cccc(N=Nc2c(O)[nH]c3ccc(Br)cc23)c1,23%,0%,-28%,-14%,26,-22%
Cc1[nH][nH]c(=O)c1C(c1ccc(-c2cccc(C(=O)O)c2)o1)c1c(C)[nH][nH]c1=O,?,0%,56µM*,?,?,79µM*
COCCN(C(=O)CSc1nnc(-c2ccc(C)cc2)n1N)c1c(N)n(Cc2ccccc2)c(=O)[nH]c1=O,19%,-2%,-14%,0%,0,-10%
COc1ccc(-c2nc3ccc(NC(=O)CO)cc3c(=O)n2Cc2cccc(Cl)c2)cc1COc1ccc(NC(C)=O)cc1,-17%,.,56µM*,.,.,.
SMILES,HP1b chromo inh,KAT2A inh,JMJD2A Tudor inh,PLK1 PBD inh,PI5P4Ka inh,BAZ2B block
Cc1ccc(S(=O)(=O)NC2=C(N3CCN(Cc4ccccc4)CC3)C(=O)c3ccccc3C2=O)cc1,8.9µM*,-6%,7.1µM*,-3%,-6,7.9µM*
Cc1[nH]c(=O)[nH]c1C(=O)CCCCC(=O)OCC(=O)Nc1ccccn1,-96%,-4%,0.79µM*,-6%,3,0.89µM*
CCOc1ccc(S(=O)(=O)N2CCCC(C(=O)NCc3cccnc3)C2)cc1Cl (stereo not drawn),-2%,-7%,-7%,-3%,-1,2%
COc1cc(C(=S)N2CCN(c3cccc(Cl)c3)CC2)ccc1O,7.1µM*,-11%,63µM*,4.7µM*,?,45µM*
CCN(CC)CCCNC(=O)Cn1nc(N2CCN(c3ccccc3OC)CC2)ccc1=O,15%,3%,-7%,.,.,3%
S=c1[nH]nc(Cc2cccc3ccccc23)o1,20%,-2%,79µM*,-12%,4,-25%
O=C(O)c1cccc(NC(CNS(=O)(=O)c2ccc(Cl)cc2)c2ccccc2)c1 (stereo not drawn),6%,-16%,-23%,-13%,1,79µM*
Cc1ccc2c(c1)c1c3n2CCCN(Cc2ccccc2)C3CCC1 (stereo not drawn),?,1%,?,-7%,.,10µM*
CN(C)c1ccc(O)c2c1CC1CC3[C@@H](N(C)C)C(=O)C(C(N)=O)=C(O)[C@]3(O)C(=O)C1=C2O (stereo partly drawn),26%,?,-12%,-22%,?,3.5µM*
COc1ccc([N+](=O)[O-])cc1-n1cnnn1,22%,1%,-12%,-8%,4,-14%
CC(C)OC(=O)Nc1ccc2c(c1)N(C(=O)N1CCN(C)CC1)c1ccccc1CC2,45µM*,1%,0.89µM*,-6%,-7,40µM*
COc1ccc(OCC(O)CN2CCN(c3ccc(Cl)cc3)CC2)cc1 (stereo not drawn),35%,-10%,-11%,-5%,1,-13%
CCOc1ccc2nc(N3CCCC(C(=O)NCc4ccccc4OC)C3)sc2c1 (stereo not drawn),21%,-1%,-15%,.,.,2%
COc1ccc2c(-c3ccc(OCCN4CCOCC4)cc3)c(-c3ccccc3OC)sc2c1,-17%,-7%,?,-17%,54,.
CCN(CC)S(=O)(=O)c1cccc(N=Nc2sc(N)nc2C)c1,?,-9%,35µM*,-17%,-8,11µM*
CCC(C)(C)NC(=O)C(c1ccccc1Cl)N(Cc1cccnc1)C(=O)CCC(=O)Nc1cc(C)on1 (stereo not drawn),2%,-4%,-31%,-24%,-6,1%
Cc1ccc(NC(=O)Cc2c(Cl)cccc2Cl)cc1S(=O)(=O)N(C)C,36%,-5%,-25%,7%,-27,0%
O=C(Cn1c(=O)n(CCCS(=O)(=O)C2CCCCC2)c(=O)c2ccccc21)Nc1ccccc1C(F)(F)F,25%,0%,10%,.,.,-1%
c1ccc(Cc2ccc(OCCN3CCOCC3)cc2)cc1,20%,-14%,-24%,0%,10,-25%
O=[N+]([O-])c1cc(Cl)c2cccnc2c1O,?,-5%,20µM*,-3%,-2,18µM*
COc1cc2c(cc1OC)C1O[C@](CCCCN3C(=O)c4ccccc4C3=O)(C2)Oc2cc(C)n(Cc3ccccc3)c(=O)c21,.,1%[12.7 µM],.,.,.,?
CCOC(=O)c1c(C)[nH]c(C)c1S(=O)(=O)N1CCC(C(=O)Nc2ccc(C)c(N(C)C)c2)CC1,22%,-16%,-19%,.,.,-35%
OC(c1ccc(F)c(F)c1)c1ncc(-c2ccccc2F)[nH]1 (stereo not drawn),.,.,.,-12%,0,.
Cc1ccsc1/C=C1\SC(=S)N(CC2CCCO2)C1=O (stereo not drawn),45µM*,-5%,10µM*,-3%,-1,10µM*
Cc1cc(SCC(=O)N(CC(C)C)c2c(N)n(CC(C)C)c(=O)[nH]c2=O)nc2ccccc12,11%,-11%,-6%,13µM*,-14,3%
COc1cc(C2NC(=O)C(C#N)=C(Nc3cccc(C)c3)S2)ccc1O (stereo not drawn),17%,-5%,-10%,?,-23,-29%
Nc1cc(Cc2ccccc2)ccc1O,45µM*,.,3.2µM*,-5%,19,.
